Test results from PubChem BioAssay (NCATS).
Results filed as inconclusive are left out. Active and inactive are the calls of the source. Calls come from the whole dose curve; as a rule, active = well fitted activation curve with a large enough effect; inconclusive = small, poorly fitted or top-dose-only effect; inactive = no such curve, though single readings can be large or run the other way.

The molecules below were run against Cellular tumor antigen p53 (Homo sapiens) (UniProt P04637) (assay: Primary qHTS for small molecule compounds that upregulate eGFP-tagged delta133p53alpha (in N-terminal) cells. (AID 2060322; note: nearly all actives have a fitted effect of over 75% in size;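 for activation: cells pre-induced with doxycycline then dosed without doxycycline; series mostly up to about 56 µM; 0% = DMSO vehicle and 100% = reference activator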)). Details: NCI-H358 eGFP-delta133p53alpha fluorescence, 24 h; activation: active compounds read high.
In short: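 NCI-H358 cells pre-induced 24 h with 10 ng/ml doxycycline for eGFP-delta133p53alpha, plated dox-free and exposed 24 h at 37C to titrated compounds. Fixed, Hoechst-stained; gated GFP peak intensity by laser scanning cytometry, normalized to DMSO (0%) and 57.5 uM 5-azacytidine (100%).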
Potency is the fitted concentration of half-maximal effect.

Chain of Cellular tumor antigen p53 (Homo sapiens) (P04637 whole entry, looked up): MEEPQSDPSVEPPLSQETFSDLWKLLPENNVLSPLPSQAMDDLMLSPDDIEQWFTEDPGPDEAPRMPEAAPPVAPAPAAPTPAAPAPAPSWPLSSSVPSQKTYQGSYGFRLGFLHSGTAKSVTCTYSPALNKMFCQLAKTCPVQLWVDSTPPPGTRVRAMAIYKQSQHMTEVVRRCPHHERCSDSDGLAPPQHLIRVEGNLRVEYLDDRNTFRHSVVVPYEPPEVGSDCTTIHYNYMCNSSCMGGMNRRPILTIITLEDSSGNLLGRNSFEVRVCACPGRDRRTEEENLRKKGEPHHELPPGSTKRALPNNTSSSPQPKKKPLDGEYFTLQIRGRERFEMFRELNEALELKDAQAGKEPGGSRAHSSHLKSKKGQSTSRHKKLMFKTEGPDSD

SMILES	activation	Potency
CC1OC(OC2C(O)C(OC3CCC4(C)C(CCC5(C)C4CC=C4C6CC(C)(COC7OC(CO)C(O)C(O)C7O)CC(O)C6(C)CCC45C)C3(C)C)OC(C(=O)O)C2O)C(O)C(O)C1OC1OCC(O)C(O)C1O (stereo not given)	-4.46% (inactive)	–
COc1ccc(F)cc1-c1cc(NC(=O)[C@@H]2CCCNC2)ncc1Cl	–	0.269 µM (active)
CCS(=O)(=O)N1CC(CC#N)(n2cc(-c3ncnc4[nH]ccc34)cn2)C1	4.89% (inactive)	–
CC1CCCC[C@H]2C(=O)C=C[C@H](O)[C@@H]2CC(=O)O1 (stereo not given in full)	–	23.9 µM (active)
O=C(/C=C/c1ccc(O)cc1)OCC1=CC2OC(=O)C3=CO[C@@H](O[C@@H]4O[C@H](CO)[C@@H](O)[C@H](O)[C@H]4O)[C@H]1[C@@H]32 (stereo not given in full)	0% (inactive)	–
C/C(=C/CO)CC[C@@H]1[C@@](C)(O)CCC2C(C)(C)CCC[C@]21C (stereo not given in full)	-7.14% (inactive)	–
C[C@@H](c1nc(-c2ccc(C#N)cc2)cs1)[C@](O)(Cn1cncn1)c1cc(F)ccc1F	-2.33% (inactive)	–
COC1C(=O)CCC2(CO2)C1(O)C1(C)OC1CC=C(C)C (stereo not given)	-9.82% (inactive)	–
CC(=O)OC1C(OC(=O)c2ccccc2)C2C(C)(C)CC(=O)CC2(C)C23CCC(C)(C2)C(O)CC13 (stereo not given)	-22.3% (inactive)	–
CN(CC1COCCO1)S(=O)(=O)Nc1ccc2ccc3ncc(-c4cnn(C)c4)cc3c(=O)c2c1 (stereo not given)	0.893% (inactive)	–
CC1=C2CC3OC3(C)CCC3OC3(C)CC2OC1=O (stereo not given)	9.82% (inactive)	–
CC1=C(C(=O)O)/C(=C/CO[C@@H]2O[C@H](COC(=O)/C=C/c3ccc(O)cc3)[C@@H](O)[C@H](O)[C@H]2O)C(O)C1 (stereo not given in full)	-17.6% (inactive)	–
C=C(C)C1CCC2(C(=O)OC3OC(COC4OC(CO)C(O)C(O)C4O)C(OC4OC(C)C(O)C(O)C4O)C(O)C3O)CCC3(C(=O)O)C(CCC4C5(C)CCC(=O)C(C)(C)C5CCC43C)C12 (stereo not given)	-8.4% (inactive)	–
O=C(OCC12OC1C=CC(OC(=O)c1ccccc1)C2O)c1ccccc1 (stereo not given)	10.7% (inactive)	–
C[C@@H]1O[C@@H](OC[C@H]2O[C@@H](OCc3ccccc3)[C@H](O)[C@@H](O)[C@@H]2O)[C@H](O)[C@H](O)[C@H]1O	15.3% (inactive)	–
CC1=CC(=O)CC(C)(CO)C1(O)/C=C/C(C)O[C@@H]1O[C@H](CO)[C@@H](O)[C@H](O)[C@H]1O (stereo not given in full)	-9.82% (inactive)	–
COC(=O)/C=C/c1ccc(O[C@@H]2O[C@H](CO)[C@@H](O)[C@H](O)[C@H]2O)cc1	-8.04% (inactive)	–
CC(=O)C=C=C1C(C)(C)CC(O)CC1(C)O[C@@H]1O[C@H](CO[C@H]2OC[C@](O)(CO)[C@H]2O)[C@@H](O)[C@H](O)[C@H]1O (stereo not given in full)	-14.3% (inactive)	–
CC1(C)CCC2(C(=O)OC3OC(COC4OC(CO)C(O)C(O)C4O)C(O)C(O)C3O)CCC3(C)C(=CCC4C5(C)CCC(OC6OCC(O)C(O)C6O)C(C)(C)C5CCC43C)C2C1O (stereo not given)	-11.5% (inactive)	–
COC(=O)c1ccccc1O[C@@H]1O[C@H](CO[C@@H]2OC[C@@H](O)[C@H](O)[C@H]2O)[C@@H](O)[C@H](O)[C@H]1O	-12.2% (inactive)	–
COC(=O)C1(Cc2ccc(O)cc2)OC(=O)C(OC)=C1c1ccc(O)cc1 (stereo not given)	-7.63% (inactive)	–
Nc1ncnc2c1nc(Cl)n2C1OC2COP(=O)(O)OC2C1O (stereo not given)	-12.3% (inactive)	–
Cc1ccccc1-n1c([C@H](C)Nc2nc(N)nc3nc[nH]c23)nc2cccc(C)c2c1=O	-15.2% (inactive)	–
CCC(CC)C(=O)Nc1sc2c(c1C#N)CCC(C(C)(C)CC)C2 (stereo not given)	-3.34% (inactive)	–
COc1ccc(/C=C/C(=O)O[C@H]2[C@@H]3C=CO[C@@H](O[C@@H]4O[C@H](CO)[C@@H](O)[C@H](O)[C@H]4O)[C@@H]3[C@@]3(CO)O[C@@H]23)cc1O	-2.29% (inactive)	–
CC12CC(c3ccoc3)OC(=O)C1CCC1(C)C2CCC(O)C1(C)O (stereo not given)	23.7% (inactive)	–
NC(=O)c1cnc(NCCc2ccc(O)c(Cl)c2)nc1NCc1ccccc1	–	9.53 µM (active)
O=C(/C=C/c1ccc(O)cc1)OC1[C@H](O)CC(O)(C(=O)O)C[C@H]1O (stereo not given in full)	-0.763% (inactive)	–
O=C(O)CC(CCc1ccccc1)OC1OC(CO)C(O)C(O)C1O (stereo not given)	3.57% (inactive)	–
CCC(C)C(=O)O[C@H]1CCC=C2C=C[C@H](C)[C@H](CC[C@@H](O)C[C@@H](O)CC(=O)O)[C@H]21 (stereo not given in full)	-32.8% (inactive)	–
